Results with a measured potency or affinity are listed apart. Activity calls are given as the source filed them.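 Rule for the calls: active = polarization signal falls with dose and the fitted half-maximal concentration is at or below ten times the sample's top valid dose; inconclusive = flat curve at 30 to 70% inhibition, or poor fit; inactive = signal rises, flat within 30%, or potency beyond limit.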

The target in the assay is Golgi-associated PDZ and coiled-coil motif-containing protein (Homo sapiens) (UniProt Q9HD26). As to the kind of experiment: potency against CAL PDZ-peptide interaction – biochemical, fluorescence polarization, Cerulean-tagged CAL PDZ, cherry-picks, dose response (AID 504773). To be noted: CAL PDZ-peptide binding, 1 h; series mostly up to 50 µM.
Regarding `CCOC(=O)C1CCN(C(=O)C2CC(=O)N(c3ccc4c(c3)OCCO4)C2)CC1` (configuration not stated), the compound was classed as inactive. As for `Cc1nc(Cl)sc1C(=O)Nc1cc(F)cc(F)c1`, the outcome was inactive. For the compound `O=C1CN(C(=O)CC2C(=O)NCCN2Cc2ccccc2C(F)(F)F)CCN1` (configuration not stated), the call was inactive. Consider `N/C(=N\OC(=O)Cc1ccccc1[N+](=O)[O-])c1cccnc1`, for which the compound was classed as inactive. As for `COc1cc([N+](=O)[O-])ccc1NC(=O)CN1CCN(C(=O)c2ccco2)CC1`, the compound was called inactive.

Consider `COc1cc(C2NC(=O)NC(C)=C2C(=O)OC2CCCCC2)cc(Br)c1O` (configuration not stated), for which the compound was classed as inactive. `O=C(NC1(C(F)(F)F)NC(=O)N(C2CCCCC2)C1=O)C1CC1` (configuration not stated): the compound was called inactive.

Regarding `CC(=Nc1ccccc1O)c1sc2ccccc2c1O`, the result was inactive.

With `CN(c1nc(-c2ccc(Br)cc2)cs1)C1CCS(=O)(=O)C1` (configuration not stated), the outcome was inactive. `CCOC(=O)C1=C(C)OC(N)=C(C#N)C1c1cccc(C)c1` (configuration not stated): the outcome was inactive. With `COc1ccc(OC)c(NC(=O)c2ccc(OC3CSC3)cc2)c1`, the outcome was inactive. In the case of `COCCCNC(=O)c1c[nH]c2ccc(S(=O)(=O)N3CCC(C)CC3)cc2c1=O`, the compound was called inactive. For `CC(C)(C)c1nn(-c2ccccc2)c2[nH]c(=O)c(C=O)cc12`, the call was inactive.

Regarding `COc1ccc(S(=O)(=O)N2CC(=O)Nc3ccccc32)cc1F`, the result was inactive.

As for `Nc1ccc(N(CCO)CCO)cc1`, the call was inactive. As for `CC1CCCC(C)N1/N=C/c1ccc(N(C)C)cc1` (configuration not stated), the result was inactive. The value for `CC1CCC(NS(=O)(=O)c2ccc3c(c2)n(C)c(=O)c(=O)n3C)CC1` (configuration not stated) was “inactive”; that for `COc1ccc(/C=N/N2CCN(c3ccccc3OC)CC2)cc1Br` was “inactive”; that for `O=C(NC1CCCCCCC1)c1cc([N+](=O)[O-])ccc1Cl` was “inactive”. `COc1ccc(C(=O)Nc2ccc(S(=O)(=O)N3CCCC3)cc2)cc1[N+](=O)[O-]`: the call was inactive. Take `COc1ccc(Cl)cc1C(=O)Nc1ccc2c(c1)OCCO2`: the result was inactive. Next, `C=CCOc1c(Cl)cc(CNn2cn[nH]c2=S)cc1OC`: “inactive”.

For the compound `COc1ccc(N2CCN(C(=O)c3cccc4nc(C)oc34)CC2)cc1`, the compound was called inactive. Next, `S=C(NCCc1ccccc1)NC1CCC(NC(=S)NCCc2ccccc2)CC1` (configuration not stated): “inactive”. In the case of `COc1ccc(NC(=O)c2cnn(-c3ccccc3)c2C)c(OC)c1`, the compound was called inactive. Turning to `CS(=O)(=O)c1ccc2nc(NC(=O)CN3C(=O)C4CC=CCC4C3=O)sc2c1` (configuration not stated), the result was inactive.

For the compound `CSc1ccccc1NC(=O)c1ccccc1`, the compound was classed as inactive.

In the case of `C=CCn1c(NC(=O)c2ccco2)nc2ccccc21`, the outcome was inactive. Next, `CN1CC(=O)N(CC(=O)Nc2ccc(Br)cc2F)C1=O`: “inactive”. Take `CCC1C(=O)NCCN1C(=O)CCc1nnc(CCc2ccc(OC)cc2)o1` (configuration not stated): the result was inactive. Consider `CC(c1ccccc1)N1CCN(C(=O)CCl)CC1` (configuration not stated), for which the outcome was inactive. As for `O=C(OCC(=O)N1CCOCC1)c1ccc[nH]c1=O`, the call was inactive. For the compound `O=C(NCc1ccccc1)c1cc2ccc(O)cc2oc1=O`, the result was inactive. `O=C(NNC(=O)c1ccc(Cl)c(Cl)c1)c1cccnc1`: the outcome was inactive. As to `COc1ccc(NC(=O)c2ccc3c(c2)NC(=O)CO3)cc1OC`, the call was inactive.

Take `COc1ccc(C(=O)N2CCCc3ccccc32)cc1Br`: the compound was classed as inactive. The value for `Cc1cc(SC2CCOC2=O)nc2ccccc12` (configuration not stated) was “inactive”.
